# Measured values: publication PMC7862700, “An all-to-all approach to the identification of sequence-specific readers for epigenetic DNA modifications on cytosine”
# Key:
# Experiment in all cases: DAPPL (digital affinity profiling via proximity ligation, sequencing); 10 mM Tris-HCl pH 7.5, 50 mM NaCl, 1 mM DTT, 4% glycerol, room temperature, 30 min; GST-TFs on glutathione beads, 16-mer random dsDNA library, 0.1% formaldehyde crosslink after washing; high values mean tight binding
# Details in all cases: protein: recombinant; tags: N-terminal GST; dsDNA, one strand shown
# [1] = target: ETV1 (Homo sapiens, UniProt P50549 1-477)
# In short: (§1)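 Binding signal is given per hexamer as its read frequency for a factor divided by its frequency in the tag-only sample. GST-fused human transcription factors were expressed in yeast, captured on glutathione beads, barcoded with DNA and pooled with that sample, then incubated with 200 nmole of a 16-mer random double-stranded DNA library in Tris/NaCl/DTT/glycerol buffer for 30 min at room temperature. The pools were then washed, crosslinked, proximity-ligated, amplified by PCR and sequenced on an Illumina NextSeq500.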
# [2] = target: T1, ERF (Homo sapiens, UniProt P50548 1-548)
# T1 sequence: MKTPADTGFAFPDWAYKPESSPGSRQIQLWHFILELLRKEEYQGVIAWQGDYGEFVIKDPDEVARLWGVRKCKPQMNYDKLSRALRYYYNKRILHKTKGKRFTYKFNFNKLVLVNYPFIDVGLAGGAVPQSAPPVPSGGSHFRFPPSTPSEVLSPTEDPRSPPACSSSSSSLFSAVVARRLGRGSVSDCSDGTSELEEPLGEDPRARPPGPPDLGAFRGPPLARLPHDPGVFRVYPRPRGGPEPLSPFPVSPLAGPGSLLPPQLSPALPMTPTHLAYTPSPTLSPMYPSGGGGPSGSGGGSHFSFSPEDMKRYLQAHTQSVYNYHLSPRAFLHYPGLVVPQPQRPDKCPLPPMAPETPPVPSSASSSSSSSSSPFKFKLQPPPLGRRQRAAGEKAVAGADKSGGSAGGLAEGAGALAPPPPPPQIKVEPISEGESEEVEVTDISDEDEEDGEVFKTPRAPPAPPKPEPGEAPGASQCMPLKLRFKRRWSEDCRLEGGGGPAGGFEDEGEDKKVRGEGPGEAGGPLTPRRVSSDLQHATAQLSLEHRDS
# In short: as §1
# [3] = target: T2, ETV3L (Homo sapiens, UniProt Q6ZN32 1-361)
# T2 sequence: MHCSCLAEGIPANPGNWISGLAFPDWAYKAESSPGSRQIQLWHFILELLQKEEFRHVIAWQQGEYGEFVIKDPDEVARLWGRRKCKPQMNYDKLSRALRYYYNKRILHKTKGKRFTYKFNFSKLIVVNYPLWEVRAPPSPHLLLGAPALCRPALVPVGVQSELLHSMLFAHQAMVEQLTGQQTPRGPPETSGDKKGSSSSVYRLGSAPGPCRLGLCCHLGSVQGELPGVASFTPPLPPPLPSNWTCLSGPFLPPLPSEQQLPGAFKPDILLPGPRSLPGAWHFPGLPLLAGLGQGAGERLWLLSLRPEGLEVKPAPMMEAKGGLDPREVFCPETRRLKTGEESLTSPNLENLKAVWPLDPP
# In short: as §1
# [4] = target: T3, ETS2 (Homo sapiens, UniProt P15036 1-469)
# T3 sequence: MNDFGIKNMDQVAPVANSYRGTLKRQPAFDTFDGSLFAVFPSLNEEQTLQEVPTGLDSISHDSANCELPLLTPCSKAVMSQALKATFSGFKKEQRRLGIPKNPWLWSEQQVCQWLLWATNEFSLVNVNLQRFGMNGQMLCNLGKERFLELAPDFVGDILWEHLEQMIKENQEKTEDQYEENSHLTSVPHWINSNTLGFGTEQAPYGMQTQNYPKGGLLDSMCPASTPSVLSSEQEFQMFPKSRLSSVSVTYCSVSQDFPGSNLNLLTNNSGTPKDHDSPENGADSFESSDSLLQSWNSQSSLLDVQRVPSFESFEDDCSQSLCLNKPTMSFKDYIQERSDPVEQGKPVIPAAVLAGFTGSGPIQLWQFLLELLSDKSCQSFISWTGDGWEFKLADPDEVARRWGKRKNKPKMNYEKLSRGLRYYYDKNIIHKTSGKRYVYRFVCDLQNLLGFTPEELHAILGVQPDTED
# In short: as §1
# [5] = target: T4, SPDEF (Homo sapiens, UniProt O95238 1-335)
# T4 sequence: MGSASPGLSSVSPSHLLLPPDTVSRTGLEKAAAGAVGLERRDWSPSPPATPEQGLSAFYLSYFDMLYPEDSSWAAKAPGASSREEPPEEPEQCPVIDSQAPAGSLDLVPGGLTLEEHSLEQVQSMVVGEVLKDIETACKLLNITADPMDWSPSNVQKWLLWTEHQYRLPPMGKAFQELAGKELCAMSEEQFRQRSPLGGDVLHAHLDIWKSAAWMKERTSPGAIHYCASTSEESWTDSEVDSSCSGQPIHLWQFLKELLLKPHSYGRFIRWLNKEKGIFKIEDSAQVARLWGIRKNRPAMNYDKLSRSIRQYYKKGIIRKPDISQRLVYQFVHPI
# In short: as §1
# [6] = target: T5, ETV7 (Homo sapiens, UniProt Q9Y603 1-341)
# T5 sequence: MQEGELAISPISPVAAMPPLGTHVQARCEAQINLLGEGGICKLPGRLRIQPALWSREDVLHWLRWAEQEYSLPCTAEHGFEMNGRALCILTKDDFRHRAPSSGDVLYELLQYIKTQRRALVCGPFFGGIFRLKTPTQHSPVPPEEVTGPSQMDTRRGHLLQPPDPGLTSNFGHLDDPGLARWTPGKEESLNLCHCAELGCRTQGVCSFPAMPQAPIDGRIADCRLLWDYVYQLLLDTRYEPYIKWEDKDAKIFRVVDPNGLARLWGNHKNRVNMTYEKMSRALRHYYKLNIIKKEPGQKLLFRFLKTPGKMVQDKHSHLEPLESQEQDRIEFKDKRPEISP
# In short: as §1
# [7] = target: T6, ELF5 (Homo sapiens, UniProt Q9UKW6-2 1-255)
# T6 sequence: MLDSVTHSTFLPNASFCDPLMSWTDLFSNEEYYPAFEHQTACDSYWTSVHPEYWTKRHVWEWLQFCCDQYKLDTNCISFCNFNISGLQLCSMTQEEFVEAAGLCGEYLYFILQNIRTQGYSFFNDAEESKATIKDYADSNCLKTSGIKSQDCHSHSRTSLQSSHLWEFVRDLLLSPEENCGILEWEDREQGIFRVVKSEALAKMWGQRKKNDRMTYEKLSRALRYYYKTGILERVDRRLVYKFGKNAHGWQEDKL
# In short: as §1
# [8] = target: T7, ETV3 (Homo sapiens, UniProt P41162-2 1-143)
# T7 sequence: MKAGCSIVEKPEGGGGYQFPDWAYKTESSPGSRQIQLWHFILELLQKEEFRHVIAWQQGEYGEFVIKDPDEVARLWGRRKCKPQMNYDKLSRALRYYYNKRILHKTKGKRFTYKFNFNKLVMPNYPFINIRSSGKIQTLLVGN
# In short: as §1
# [9] = target: ETV6 (Homo sapiens, UniProt P41212 1-452)
# In short: as §1
# Chain of ETV6 (P41212 whole entry): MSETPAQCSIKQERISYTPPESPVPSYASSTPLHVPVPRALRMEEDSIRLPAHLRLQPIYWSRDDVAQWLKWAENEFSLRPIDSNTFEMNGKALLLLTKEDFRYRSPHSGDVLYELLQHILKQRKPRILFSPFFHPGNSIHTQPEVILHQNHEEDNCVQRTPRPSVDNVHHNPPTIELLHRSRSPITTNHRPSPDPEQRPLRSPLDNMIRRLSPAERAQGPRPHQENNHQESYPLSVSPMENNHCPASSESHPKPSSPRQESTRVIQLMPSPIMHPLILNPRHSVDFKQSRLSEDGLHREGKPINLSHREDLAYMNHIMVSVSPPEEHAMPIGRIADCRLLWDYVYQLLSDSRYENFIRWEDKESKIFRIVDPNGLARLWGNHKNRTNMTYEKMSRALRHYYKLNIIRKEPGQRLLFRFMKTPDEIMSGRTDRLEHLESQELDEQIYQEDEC
# Chain of ETV1 (P50549 whole entry, the tested form may be a part): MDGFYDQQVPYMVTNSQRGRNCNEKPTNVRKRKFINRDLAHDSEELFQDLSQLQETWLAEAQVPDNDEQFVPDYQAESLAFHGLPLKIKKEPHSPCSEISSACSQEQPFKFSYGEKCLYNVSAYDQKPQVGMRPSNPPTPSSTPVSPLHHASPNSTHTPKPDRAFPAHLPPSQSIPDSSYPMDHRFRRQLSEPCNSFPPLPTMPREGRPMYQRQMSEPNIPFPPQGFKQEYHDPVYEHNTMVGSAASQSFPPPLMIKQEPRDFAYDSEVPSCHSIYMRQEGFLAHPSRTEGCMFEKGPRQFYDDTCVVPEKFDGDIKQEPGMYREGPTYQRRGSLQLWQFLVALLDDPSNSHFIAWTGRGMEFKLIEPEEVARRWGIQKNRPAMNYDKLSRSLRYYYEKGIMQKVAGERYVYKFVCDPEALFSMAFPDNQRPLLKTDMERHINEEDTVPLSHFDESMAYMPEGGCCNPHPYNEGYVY
sequence,measurement,setting,value
TCTGAT,binding signal,[1],"1.15 fold enrichment (6-mer frequency, TF over GST control)"
same,binding signal,[2],"1.22 fold enrichment (6-mer frequency, TF over GST control)"
same,binding signal,[3],"1.29 fold enrichment (6-mer frequency, TF over GST control)"
same,binding signal,[4],"1.29 fold enrichment (6-mer frequency, TF over GST control)"
same,binding signal,[5],"1.22 fold enrichment (6-mer frequency, TF over GST control)"
same,binding signal,[6],"1.23 fold enrichment (6-mer frequency, TF over GST control)"
same,binding signal,[7],"1.19 fold enrichment (6-mer frequency, TF over GST control)"
same,binding signal,[8],"1.21 fold enrichment (6-mer frequency, TF over GST control)"
same,binding signal,[9],"1.19 fold enrichment (6-mer frequency, TF over GST control)"
